Results published in PubChem BioAssay (NCATS).
Results filed as inconclusive are left out. The source made the active and inactive calls. The call rests on the fitted dose curve; in most records, active means well fitted curve in the direction sought with a large enough effect; inconclusive means small, poorly fitted or top-dose-only effect, or another doubt; inactive means no such curve, though single readings can be large; an effect the other way counts as inactive or inconclusive.

Tests used:
[1] = MultiTox-Fluor Cytotoxicity Assay - LYMP1-001 - Dead Cells (AID 946)
Summary of the method: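 Seed 2500 LYMP1-001 cells/well, incubate 5 hr at 37 C; add compound, 16 hr at 37 C; add MultiTox-Fluor reagent, 60 min RT; read dead-cell fluorescence Ex/Em=485/520. Normalize to DMSO and 15 uM tetraoctylammonium bromide.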

[2] = MultiTox-Fluor Cytotoxicity Assay - LYMP1-001 - Live Cells (AID 947)
[3] = Cell Viability - LYMP1-002 - Assay at 16 hr (AID 948)
Summary of the method: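 Seed 2500 LYMP1-002 cells per well in complete medium and hold 5 hr at 37 C. Add compound across a concentration series and incubate 16 hr at 37 C. Add CellTiter-Glo, wait 30 min at room temperature, read luminescence.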

[4] = MultiTox-Fluor Cytotoxicity Assay - LYMP1-002 - Live Cells (AID 955)
Summary of the method: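 Read-out is live-cell protease activity (cell-permeant GF-AFC substrate, fluorescence Ex/Em=405/510), where a decrease indicates acute toxicity. Human lymphoblastoid cells were treated 16 hours at 37 C in a concentration series, and AC50 values came from standard Hill modelling.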

[5] = MultiTox-Fluor Cytotoxicity Assay - LYMP1-003 - Live Cells (AID 962);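 further: cytotoxic hits lower the live-cell protease signal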
Summary of the method: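 qHTS, 1536-well; 2500 cells/well LYMP1-003; 5 hr 37 C settle; cpd 16 hr 37 C; MultiTox-Fluor reagent 60 min RT; live-cell protease fluor. 405/510; Hill-fit AC50; tetraoctylammonium bromide pos. ctrl.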

[6] = Cell Viability - LYMP1-003 - Assay at 24 hr (AID 963)
Summary of the method: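 Cells seeded at 2500/well, 5 hr at 37 C; compounds added; 24 hr at 37 C; CellTiter-Glo added, 30 min room temperature; luminescence read. Decrease in ATP taken as cytotoxicity, AC50 from Hill modelling.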

[7] = Cell Viability - LYMP1-003 - Assay at 40 hr (AID 964); further: nearly all actives have a fitted effect of over 60% in size; further: potency means the concentration at half of the fitted maximal effect
Summary of the method: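 Cells were seeded at 2500 per well and incubated 5 hr at 37 C. Compounds were added across a concentration series and left 40 hr at 37 C. CellTiter-Glo was added for 30 min at room temperature before luminescence reading.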

[8] = Cell Viability - LYMP2-003 (AID 965);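 further: cells exposed to compounds for 24 h before reading; nearly all actives have a fitted effect of over 50% in size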
Summary of the method: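 Seed 2500 lymphoblastoid cells/well; incubate 5 hr, 37 C; add compounds; incubate 24 hr, 37 C; add CellTiter-Glo, 30 min RT; read luminescence. AC50 from Hill fit.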

[9] = Cell Viability - LYMP2-004 (AID 966); further: nearly all actives have a fitted effect of over 65% in size
Summary of the method: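 Cells seeded 2500/well, rested 5 hr at 37 C, dosed across a concentration series, incubated 24 hr at 37 C, then CellTiter-Glo added for 30 min at room temperature and luminescence read. Hill fitting gave AC50.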

[10] = Cell Viability - LYMP2-005 (AID 967); further: series mostly up to about 92 µM
Summary of the method: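 Acute cytotoxicity is scored as a concentration-dependent drop in intracellular ATP in human lymphoblastoid LYMP2-005 cells after 24 h compound treatment. ATP is quantified by luciferase luminescence, and AC50 is derived by Hill-equation modelling.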

[11] = Cell Viability - LYMP2-011 (AID 969); further: nearly all actives have a fitted effect of over 60% in size
Summary of the method: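 2500 cells/well, 5 hr 37 C; compound added, 24 hr 37 C; CellTiter-Glo 30 min RT; luminescence. qHTS concentration-response, Hill-equation AC50. Tetraoctylammonium bromide positive control.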

[12] = Cell Viability - LYMP2-013 (AID 970); further: series mostly up to about 92 µM; nearly all actives have a fitted effect of over 55% in size
Summary of the method: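 qHTS; 2500 lymphoblastoid cells/well; 5 hr 37 C settle; cpd 24 hr 37 C; CellTiter-Glo, 30 min RT; luminescence. AC50 = Hill fit.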

[13] = Cell Viability - LYMP2-015 (AID 971); further: nearly all actives have a fitted effect of over 55% in size
Summary of the method: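 Luminescent ATP read-out (CellTiter-Glo) served as the viability measure after lymphoblastoid cells were exposed to compounds for 24 hours at 37 C. Concentration-response data were fitted with the Hill equation to give AC50.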

[14] = Cell Viability - LYMP2-017 (AID 972); further: series mostly up to about 92 µM; nearly all actives have a fitted effect of over 55% in size
Summary of the method: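 2500 cells/well, 5 h 37 C; cpd 24 h 37 C in complete medium; CellTiter-Glo, 30 min RT; luminescence (ATP). AC50 via Hill fit, qHTS.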

[15] = Cell Viability - LYMP2-019 (AID 973); further: nearly all actives have a fitted effect of over 55% in size
Summary of the method: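 Luminescent ATP read-out (CellTiter-Glo, 30 min room temperature) served as the viability measure after 24 hr treatment of lymphoblastoid cells at 37 C. Concentration-response data were fitted to the Hill equation for AC50.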

[16] = Cell Viability - LYMP2-021 (AID 974)
Summary of the method: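 Plate 2500 lymphoblastoid cells per well and incubate 5 hr at 37 C. Add compounds over a concentration range and incubate 24 hr at 37 C. Add CellTiter-Glo, wait 30 min at room temperature, read luminescence.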

[17] = Cell Viability - LYMP2-023 (AID 975)
Summary of the method: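 2500 cells/well, 5 hr 37 C; cpd 24 hr 37 C; CellTiter-Glo, 30 min RT; luminescence. qHTS conc-response, Hill fit -> AC50. Pos ctrl tetraoctylammonium bromide.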

[18] = Cell Viability - LYMP2-025 (AID 976); further: series mostly up to about 92 µM
Summary of the method: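 Seed 2500 LYMP2-025 cells/well; 5 hr at 37 C; add compound; 24 hr at 37 C; add CellTiter-Glo; 30 min RT; read luminescence. AC50 from Hill-modelled concentration-response.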

[19] = Cell Viability - LYMP2-002 (AID 977);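 further: series mostly up to about 92 µM; compound exposure lasted 24 h at 37 °C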
Summary of the method: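 Cytotoxicity is scored as concentration-dependent loss of cellular ATP in a human lymphoblastoid line after 24 hr compound treatment at 37 C. AC50 is obtained by modelling concentration-response data with the Hill equation.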

[20] = qHTS assay for cell viability of the p53RE-bla HCT-116 cell line (AID 743292); further: nearly all actives have a fitted effect of over 55% in size
Summary of the method: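 CellSensor p53RE-bla HCT-116 cells (4,000/well) pre-incubated 5 h at 37 C, then exposed to compounds in DMSO for 16 h at 37 C. Viability read as ATP content by CellTiter-Glo luminescence after 30 min at room temperature.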

Measured: Potency

CC(=O)/C=C/c1ccccc1
inactive: all assays above

c1ccc2c(c1)-c1cccc3cccc-2c13
inactive: all assays above

Oc1ccccc1Cl
inactive: all assays above

COC1=CC(=O)OC(CCc2ccc3c(c2)OCO3)C1 (stereo not given)
not listed: [7]
inactive: all other assays above

CC(C)COC(=O)c1ccccc1C(=O)OCC(C)C
inactive: all assays above

Oc1ccccc1O
active: [7] 7.94 µM

c1ccc(Nc2ccc3ccccc3c2)cc1
inactive: all assays above

CCOC(=O)c1ccccc1N
inactive: all assays above
